“And” between values parts separate entries of the source, which are not always exact repeats. Equal values may be shown once. About 83,000 compounds went through this panel and 20% of them were active in at least one assay; those are over-represented in the sample as a whole.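 Compound tested at a single concentration for 48 hours in 96-well plates; a percent growth value below 10 was scored as active.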 Unmarked numbers belong to inactive results. The source made the active and inactive calls.
Tested on: SK-MEL-5 melanoma
Assay: NCI-60 one-dose screen, 48 h (100 = growth as untreated, 0 = no growth, -100 = all killed)
Details: 10 µM
Protocol: Growth inhibition of the SK-MEL-5 human tumor cell line is measured as a screen for anti-cancer activity. Cells are grown in 96 well plates and exposed to the test compound for 48 hours. Compounds are tested at a single concentration, which is 10^-5 M for most compounds. The reported endpoint is percent growth (GI% or GIPRCNT), where numbers from 0 - 100% represent growth inhibition, and numbers from -100% - 0 represent cell death. For example, a value of 40 represents 60% growth inhibition. A value of 0 means no net growth occurred over the course of the experiment. A value of -40 indicates 40% of cells at the beginning of the experiment died by the end of the experiment. A value of -100 means all cells are dead at the end of the experiment.
NCI-60 Human Tumor Cell Lines Screen was performed using the standard one-dose NCI protocol, which is described in more detail at https://dtp.cancer.gov/discovery_development/nci-60/default.htm.
Compounds with GIPRCNT values below 10 were considered active. Activity score was based on GIPRCNT using the following formula: […]
Score is 0 for GIPRCNT values of 100 or above, 50 for GIPRCNT values of 0, and 100 for GIPRCNT values of -100.

`S=c1nc[nH]c2nc[nH]c12` was tested. Which growth did it give?
The growth was 61.8%.

How did the growth turn out when `O=c1ccn2c(n1)OC1CC2OC1COC(c1ccccc1)(c1ccccc1)c1ccccc1` (stereo not given) was run?
Its growth is 100%.

How did the growth turn out when `CS/C(=C\c1ccc(C(=O)c2ccc(C)cc2)n1C)S(C)=O` (stereo not given) was run?
The growth was 81.2%.

Same assay, conditions: 10 µM unless noted

Which growth does the source give for `O=C(Nc1ccccc1)OCC(CN1CCCCC1)OC(=O)Nc1ccccc1` (stereo not given) here?
Its growth is 60.5% and 93.7%.

For `N=c1sc2ccccc2n1CC(=O)O`, which growth is on record?
Its growth is 104%.

Which growth does the source give for `Cc1c(Cl)c(C)c(Cc2c(C)c(Cl)c(C)c(Cl)c2O)c(O)c1Cl` here?
The growth was -69.7% (active).

For `Nc1ccccc1SC1CC(=O)N(c2ccc(I)cc2)C1=O` (stereo not given), which growth is on record?
Its growth is 87.9%.

Which growth does the source give for `COc1ccc(CCl)c(C)c1OC` here?
Its growth is 90.8%.

With `CCOCCC(=O)O` as the compound, how does the growth read?
Its growth is 96.1%.

`C(=N\OCCc1ccccc1)/c1ccccn1` was tested. Which growth did it give?
Its growth is 113% and 111%.

How did the growth turn out when `O=[N+]([O-])c1cccc(N=Cc2ccccc2)c1` was run?
The growth was 104%.

With `COc1ccc(/C=C/C(=O)O)cc1OC` as the compound, how does the growth read?
Its growth is 98% and 97.9%.

For `CC(CN(C)C)CN1c2ccccc2Sc2ccccc21` (stereo not given), which growth is on record?
The growth was 87.1% and 74% and 89.3%.

For `CC(=O)Oc1cc(C)c(OC(C)=O)c(C)c1C`, which growth is on record?
Its growth is 91.4%.

With `O=C(O)C#Cc1ccc(Cl)cc1` as the compound, how does the growth read?
The growth was 96.1%.

For `OCc1cccc(F)c1`, which growth is on record?
Its growth is 92.6%.

`O=C(O)c1c2c(nc3ccccc13)Cc1ccccc1-2` was tested. Which growth did it give?
The growth was 110% and 102%.

For `COC(=O)C(Cc1cn(C(C)=O)c2ccccc12)P(=O)(OC)OC` (stereo not given), which growth is on record?
Its growth is 96.8%.

Which growth does the source give for `O=C(c1ccc(Cl)cc1)C1C(c2ccccc2)C1[N+](=O)[O-]` (stereo not given) here?
Its growth is 96.9%.

Which growth does the source give for `O=C(O)C1CSCN1` (stereo not given) here?
The growth was 135%.

How did the growth turn out when `O=C1C2=C(Nc3cc(Cl)ccc3N2)OC1c1c[nH]c2ccc(COc3ccccc3)cc12` (stereo not given) was run?
The growth was 81%.

For `COc1ccc(S(=O)(=O)c2ccc(F)cc2)cc1`, which growth is on record?
Its growth is 106%.

Which growth does the source give for `CC1(CO)CCCC1NCCNC1CCCC1(C)CO` (stereo not given) here?
The growth was 99.7% and 101%.

`CCN(CC)CCNC(=O)c1ccc(NCN2C(=O)NC(c3ccccc3)(c3ccccc3)C2=O)cc1` was tested. Which growth did it give?
Its growth is 101% and 109%.

How did the growth turn out when `CCCC(=O)Oc1ccc2ccccc2c1` was run?
Its growth is 97.3%.

Which growth does the source give for `CCOC(=O)c1ccc(N2C(=O)C(Cl)(c3ccccc3)C2c2ccco2)cc1` (stereo not given) here?
Its growth is 70.4%.

With `CCOP(=O)(OCC)/C(C#N)=C/c1c(C)[nH]c2ccccc12` as the compound, how does the growth read?
The growth was 91.3%.

For `O=S(=O)(O)c1ccc2cc(O)ccc2c1`, which growth is on record?
Its growth is 96.8%.

`O=P(O)(O)OC1C(OP(=O)(O)O)C(OP(=O)(O)O)C(OP(=O)(O)O)C(OP(=O)(O)O)C1OP(=O)(O)O.[Cu+2]` (stereo not given) was tested. Which growth did it give?
Its growth is -56.1% (active).

How did the growth turn out when `CC(NC(=O)CCl)c1ccccc1` (stereo not given) was run?
Its growth is 93.7%.

How did the growth turn out when `CC1NC(C)c2ccc3ccccc3c2O1` (stereo not given) was run?
Its growth is 104%.

With `N#CC1c2ccccc2C=CN1C(=O)c1ccccc1` (stereo not given) as the compound, how does the growth read?
Its growth is 97.1% and 107%.

For `COc1ccc(-n2[nH]c3c(cnc4ccccc43)c2=O)cc1`, which growth is on record?
The growth was 100% and 98.7%.

With `O=C1c2ccccc2CN1c1ccccc1` as the compound, how does the growth read?
The growth was 96.5%.

With `NNC(=O)Nc1ccccc1` as the compound, how does the growth read?
Its growth is 101%.

With `O=C(O)COc1ccccc1F` as the compound, how does the growth read?
The growth was 95%.

With `O=[N+]([O-])c1ccc(NC2CCCCC2)nc1` as the compound, how does the growth read?
The growth was 112% and 106%.

Same assay, conditions: 50 µM

`S=c1nc[nH]c2nc[nH]c12` was tested. Which growth did it give?
The growth was 12.8%.

Same assay, conditions: 100 µM

`O=c1ccn2c(n1)OC1CC2OC1COC(c1ccccc1)(c1ccccc1)c1ccccc1` (stereo not given) was tested. Which growth did it give?
Its growth is 28.5%.

`CS/C(=C\c1ccc(C(=O)c2ccc(C)cc2)n1C)S(C)=O` (stereo not given) was tested. Which growth did it give?
The growth was 36.5%.

Reference: PubChem BioAssay (NCI)
